In PubChem BioAssay AID1159580 (chemical genetic matrix, 2015):
In all, about 5,500 compounds went through this assay and about 2,000 (36%) were called active. Not shown: some 18% with an inconclusive outcome. Rule as the data show it: active = normalized growth mostly below about 0.91 (no sharp cut-off); inconclusive = no clear call, values can overlap the other calls; inactive = mostly above about 0.92. The list shows a part of the results.

Assay: chemical genetic growth profiling, strain panel (AID 1159580);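 also: tested at 20 µM; growth read once vehicle control cultures reached saturation at 30 °C; 1 = growth at the plate median or of vehicle wells; lower values mean less growth of the strain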
Conditions: S. cerevisiae deletion strains, growth OD

Measured: normalized growth

OC(CN1CCC(Cc2ccc(F)cc2)CC1)c1ccc(Cl)cc1 (centres undefined)
inactive: locus YAL040C, strain CLN3, hits give low values 0.991 | locus YCL061C, strain MRC1 (second series), hits give low values 0.997 | locus YDR150W, strain NUM1, hits give low values 0.999 | locus YDR363W, strain ESC2, hits give low values 1.05 | locus YER002W, strain NOP16, hits give low values 1.03 | locus YGR229C, strain SMI1, hits give low values 1.07 | locus YJR075W, strain HOC1, hits give low values 1.01 | locus YMR263W, strain SAP30, hits give low values 0.992 | locus YNL128W, strain TEP1, hits give low values 1.01 | locus YNL175C, strain NOP13, hits give low values 1 | locus YNL197C, strain WHI3, hits give low values 1.01 | locus YNL224C, strain SQS1, hits give low values 1 | locus YOR083W, strain WHI5 (second series), hits give low values 1.05 | locus YPL055C, strain LGE1, hits give low values 1.01
